The supplement of paper PMC11417369
Over roughly 25,000 sequences, “ln(normalized median fluorescence intensity)” has its median near 9.3; the highest 2% begin near 10. The sample holds the highest values, similar sequences and a random draw of the others, so the mix is not that of the screen.

Test system: PF3D7_0420300 AP2 domain 1 (GST-tagged)
Experiment: gcPBM binding intensity (ln(normalized median fluorescence intensity)); higher = stronger DNA binding
Outline: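 Alexa488 anti-GST antibody, scanned at 488 nm, detected GST-tagged P. falciparum DNA-binding domains that had been expressed in E. coli and incubated for 1 h on an Agilent 4 × 180k array. The array carried primer-extended double-stranded 36-bp intergenic genomic probes and negative controls. Binding intensity is the highest Masliner-normalised natural-log median intensity across replicate spots of either orientation of each probe.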

Row | Sequence | gcPBM binding intensity (ln)
1 | ACATCAAGAATTATTAAGAATACGGATAGATAAAAT [GTGCAC_negctrl_site261] | 9.4
2 | AACATTATAAGACACACACACACATATATATATATA [CACACA_site8259] | 10.1
3 | AATGGCAAAATAGGCACACACACATATACATATATA [CACACA_site1058] | 10.1
4 | CACATACAGATATATACACACAAATATAAATACACA [CACACA_site6512] | 9.98
5 | TAAACAGACATACATACACACATACATACAGACATA [CACACA_site6997] | 9.88
6 | TTTTACTTAAAACACACACACACAAAAAAAAAAAAA [CACACA_site947] | 9.96
7 | CCTAAATAAATGGACACACACATATATATATATATA [CACACA_site1439] | 9.49
8 | CATACACAGAAACACACACACATATATACATATATA [CACACA_site1094] | 10.1
9 | CCCACAGACGGACACACACACACACCGACACATATA [CACACA_site4356] | 10.2
10 | TTTACATATTTATATACACACTTTTGCGTGCGTGGT [CACACA_site6647] | 9.21
11 | ATCGTAGTATAATATGAACACACACCCACCCACAAA [CACACA_site8616] | 10.2
12 | TATATACGCATGCGCACACACAAGTGGGAAATTTGG [CACACA_site1785] | 9.52
13 | CATATAAAAGGACACACACACACATATATATATATA [CACACA_site4674] | 10
14 | TAGAAGCAGAAACACACACACATACATACACATACA [CACACA_site1467] | 9.99
15 | CTGAATGTATATATTTGTACATATATATATATATAT [XGTACX_site5557] | 9.16
16 | AAGAATCATATTTAAACACACATACAGATATATATA [CACACA_site5787] | 9.51
17 | CTTATATATTGCCCTTCACACACACCCATATATATA [CACACA_site8795] | 10.1
18 | AAAAAAAACAAATACACACGCACACCGAAAAAAAAA [CACACA_site803] | 10
19 | AATGACAACCTTGTCACACATATATATATATATATA [CACACA_site5977] | 9.17
20 | TTGTATATACTATACACACACATACATACATACATA [CACACA_site814] | 9.85
21 | GGTACATACAAACACACACACAAAAAAAAAAAAATA [CACACA_site1577] | 9.91
22 | TTTTAACATAGAAGTACACACATATAATCAATCATA [CACACA_site5313] | 9.6
23 | AATTAATGGAAACAAGTCAAATGATCTTTATGCATA [TGCATGCA_negctrl_site540] | 9.13
24 | AAAAAAAACAGACACACACACAAATATATAAAAATA [CACACA_site1172] | 10

Row | Sequence | gcPBM binding intensity (ln)
25 | TAATATTTTATTTTTGTTGTGGATCCAAAAAAAAAA [CACACA_negctrl_site846] | 8.76
26 | TGTATTAATAAAAATACACACATCATATTATAGAAA [CACACA_site7629] | 9.49
27 | TATATACGCAAACACACACACACATACACCCACATA [CACACA_site1724] | 10.2
28 | CACCCACCCAGACACACACACACAAAAAAAAAAAGA [CACACA_site499] | 10.1
29 | ATTACATACACGCGCACACACAAAAAAAAAAAAAAA [CACACA_site1334] | 9.57
30 | TCAAATAATTTGTTGACACACACACCCACATACATA [CACACA_site8717] | 9.85
31 | CTTGTCATTTGGCACACACACATGTATAGGTTATTA [CACACA_site5656] | 9.9
32 | AAAAAAATTCTGACTTGTACATATAAAATTTACAAA [XGTACX_site4408] | 8.78
33 | TACACAAGCGGACACACACACATATATATATATATA [CACACA_site4832] | 9.81
34 | AAAAAGGAGAAACACACACACACACCCATATATATA [CACACA_site905] | 10.2
35 | TAAAAGAAAGCACATACACACACAAAAAAAAAAAAG [CACACA_site8159] | 10.2
36 | AAAAAAAAAAAAAACACACACACAAATACAAATGGT [CACACA_site1721] | 10.2
37 | AATATAAGCAAATACACACACACATATATATATATA [CACACA_site3805] | 10
38 | TACATTTAAAAAAAAACACACATATATATATATATA [CACACA_site2535] | 8.99
39 | AAAATAAAATATTTCTGTACTTATAACTATTCTATA [XGTACX_site8007] | 9.14
40 | ATTAAATAAACCATTACACACTTTTATGTTTTGAAA [CACACA_site1143] | 9.3
41 | TTATGTTCATTATATGCACACATATATATAAATGTA [CACACA_site8947] | 9.24
42 | AGCCATTAATTCTCTACACACCTTTATGTTATTTAG [CACACA_site3635] | 9.71
43 | TATATACATAGACACCCACACACAAAAAAAAAAAAA [CACACA_site8186] | 9.75
44 | ATATATTTTTTCTTAACACACATATATAAAATAAAA [CACACA_site3500] | 9.24
45 | TATACAGATAAATACACACACACATATATATATATA [CACACA_site4845] | 10
46 | TTACCAAAAACCTCAAGTACAAAAAATCCCTAATAT [XGTACX_site2313] | 9.37
47 | TATATAAATATACACCCACACACATATATATATATA [CACACA_site9247] | 9.63
48 | ATTTATTAAAAGAAATGTACAGAAAATGTTTGGAAT [XGTACX_site7187] | 9.26

Row | Sequence | gcPBM binding intensity (ln)
49 | ATATATATGTATAATCGTACAGTTAACGTATTCTTA [XGTACX_site5649] | 9.26
50 | AAAAAACAAAAACACACGCACACAAAAAAAAAAAAA [CACACA_site802] | 9.82
51 | CATACTCACCAACACACACACACACCCATATAGAAT [CACACA_site592] | 10.2
52 | CATAAAAATTGAAGCACACACACAAAAGAAATACAA [CACACA_site1112] | 10.2
53 | AACATACATAAACACACACACACACCCACAGAGACA [CACACA_site4430] | 10.4
54 | CTTTTTTTTTTGTATTGTACTTTATTTTTACATCGT [XGTACX_site2918] | 9.65
55 | TACCCACTAAAATACACACACACACCCACATATATA [CACACA_site6141] | 10.2
56 | GACAATTATATGTAGGTGCATATACAAATTTTTTAA | 9.11
57 | TAATATATATATATATGTACATATATATTATGTATA [XGTACX_site4690] | 9.07
58 | AGCATCATTTTACACACATGCAAATGTAAAATAGGA [TGCATGCA_site460] | 9.43
59 | TGATATTTTTCCATAGTGCAAAATATAGTAATGTAT | 9.11
60 | AAAGTTTTAAGAAAATGTACATAAGTATACATATAT [XGTACX_site1293] | 9.18
61 | CGCATACACAGACACACACACACATATAAATATGTA [CACACA_site6444] | 9.92
62 | AGGATATATAATTAAGTGCATTAATTCAAAATAAAA [GTGCAC_site9702] | 9.17
63 | AAAAAAAAAAAAAAAAGGGGGGGAGGGATTGAAAAA [CACACA_negctrl_site193] | 10
64 | AAAAAATAATTGAAGTGTACGTACAATGATTTTACT [XGTACX_site7663] | 9.35
65 | ATATATATATATATATGTACATATTCACTTATATTT [XGTACX_site5324] | 9.18
66 | TCGGGAGGGGGGAAGCGTACATATATAAAATTATTA [XGTACX_site4683] | 10.2
67 | ATTATGCACGGACACACACACACACCCCTAAAAAAT [CACACA_site5426] | 10.2
68 | AAAAAAAATAGACACACACACATACACATAAATATA [CACACA_site7742] | 10.1
69 | TAAATTAAAAGACACACACACAAAAAAAAAAAAAAA [CACACA_site7131] | 9.66
70 | AAAAAAAAAAAAAACACACACACAAGAGTATATAAA [CACACA_site6580] | 9.99
71 | TATCCATATTTGTTCACACACACACCGATTTATATA [CACACA_site5888] | 10.1
72 | TGGCATATATATAAATGTACTTTCTTTCTATCTGTT [XGTACX_site8483] | 9.34

Row | Sequence | gcPBM binding intensity (ln)
73 | TACCTATACAGACACACACACACACGCCCACAAAAA [CACACA_site6375] | 10.3
74 | TATGCAAGGAACCACACACACACACCGAAATGTATA [CACACA_site4573] | 10.1
75 | ACAGAAAAAAAACACACACACATAATATACATACAT [CACACA_site1932] | 10.2
76 | TAATTTCTTTAGGGGGTGCTTTTATAGTTTTTATTA | 10.1
77 | AAAAGAGAAATGGGCACACACACACCCATTATATAT [CACACA_site1530] | 9.88
78 | TATAATAAAATTTTTACACACTTTAAAAAAAAAAAA [CACACA_site524] | 9.06
79 | TAAATATATATATACACACACATACACAAAAAAAAA [CACACA_site3580] | 10.1
80 | TATATATATATATGTACACACACACCGATAAATAAA [CACACA_site8041] | 9.99
81 | AAAAAAAAAAGACACACACACAAATACAAATACATA [CACACA_site6334] | 10
82 | ATCAAAAGAAAACACACACACATACAGATATATATA [CACACA_site5974] | 10.2
83 | ATATATGATGTAAAAGCACACATATATATATATATA [CACACA_site9330] | 9.21
84 | AATATGTCTTAAAAAAGTACATAAATTTTAACTTCA [XGTACX_site6670] | 8.84
85 | TTCGGAAAAATTAAAGCACACAAAAAAAAATAAAAA [CACACA_site8296] | 9.45
86 | GGTGGTAAAAAACCTGCATGTCGAAATATTAAATAC [TGCATGCA_site33] | 9.25
87 | TTAGATATAAAAGCATGTACTTGTATAAAATATATA [XGTACX_site8272] | 9.16
88 | GTTCATAAATTAAACACACACACACCGCTGGATACC [CACACA_site5779] | 10.1
89 | GGAATATAAATACATACACACATATATATATATATA [CACACA_site4998] | 9.44
90 | TACATACACGGACACACACACATATATATATATATA [CACACA_site5883] | 9.95
91 | AAATATTAGTAACACAGACACACAAAAAAAAAAAAA [CACACA_site2175] | 9.5
92 | CACAGACACCCATACACACACATACCCATATATATA [CACACA_site5023] | 10
93 | AATAAATATAAAAATGCACACACACTAATAAAAAAA [CACACA_site8201] | 10.2
94 | AATAAATATAAATACACACCCATATAAATATAAATA [CACACA_site7264] | 9.85
95 | ATATATATATATATATATATATATATATATTATATA [XGTACX_negctrl_site48] | 8.89
